Holding throughout (settings): Compound concentration 20.0 uM
Assay [1] addresses Tyrosine-protein kinase ABL1 (Homo sapiens) (UniProt P00519).
For assay [2], the target named is Bromodomain-containing protein 4 (Homo sapiens) (UniProt O60885).
In assay [3] the target is Cyclin-dependent kinase 2 (Homo sapiens) (UniProt P24941).
Assay [4] deals with Casein kinase I isoform delta (Homo sapiens) (UniProt P48730).
Assay [5] concerns the target Glycogen synthase kinase-3 beta (Homo sapiens) (UniProt P49841).
Assay [6] concerns the target Mitogen-activated protein kinase 1 (Homo sapiens) (UniProt P28482).
Assay [7] concerns the target T1, Aurora kinase A (Homo sapiens) (UniProt O14965).
T1 sequence (whole entry): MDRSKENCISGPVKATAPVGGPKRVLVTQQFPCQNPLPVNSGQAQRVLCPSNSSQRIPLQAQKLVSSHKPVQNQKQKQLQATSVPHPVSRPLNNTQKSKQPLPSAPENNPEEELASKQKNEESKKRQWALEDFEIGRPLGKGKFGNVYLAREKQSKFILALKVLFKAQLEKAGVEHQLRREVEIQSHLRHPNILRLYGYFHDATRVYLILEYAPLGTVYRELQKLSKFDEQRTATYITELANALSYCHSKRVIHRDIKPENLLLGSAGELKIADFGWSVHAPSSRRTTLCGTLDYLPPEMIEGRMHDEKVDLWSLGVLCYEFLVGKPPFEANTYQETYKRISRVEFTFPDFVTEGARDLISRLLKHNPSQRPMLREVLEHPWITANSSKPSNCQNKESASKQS

Assay [8] has as its target T2, Transcription intermediary factor 1-alpha (Homo sapiens) (UniProt O15164).
T2 sequence (whole entry): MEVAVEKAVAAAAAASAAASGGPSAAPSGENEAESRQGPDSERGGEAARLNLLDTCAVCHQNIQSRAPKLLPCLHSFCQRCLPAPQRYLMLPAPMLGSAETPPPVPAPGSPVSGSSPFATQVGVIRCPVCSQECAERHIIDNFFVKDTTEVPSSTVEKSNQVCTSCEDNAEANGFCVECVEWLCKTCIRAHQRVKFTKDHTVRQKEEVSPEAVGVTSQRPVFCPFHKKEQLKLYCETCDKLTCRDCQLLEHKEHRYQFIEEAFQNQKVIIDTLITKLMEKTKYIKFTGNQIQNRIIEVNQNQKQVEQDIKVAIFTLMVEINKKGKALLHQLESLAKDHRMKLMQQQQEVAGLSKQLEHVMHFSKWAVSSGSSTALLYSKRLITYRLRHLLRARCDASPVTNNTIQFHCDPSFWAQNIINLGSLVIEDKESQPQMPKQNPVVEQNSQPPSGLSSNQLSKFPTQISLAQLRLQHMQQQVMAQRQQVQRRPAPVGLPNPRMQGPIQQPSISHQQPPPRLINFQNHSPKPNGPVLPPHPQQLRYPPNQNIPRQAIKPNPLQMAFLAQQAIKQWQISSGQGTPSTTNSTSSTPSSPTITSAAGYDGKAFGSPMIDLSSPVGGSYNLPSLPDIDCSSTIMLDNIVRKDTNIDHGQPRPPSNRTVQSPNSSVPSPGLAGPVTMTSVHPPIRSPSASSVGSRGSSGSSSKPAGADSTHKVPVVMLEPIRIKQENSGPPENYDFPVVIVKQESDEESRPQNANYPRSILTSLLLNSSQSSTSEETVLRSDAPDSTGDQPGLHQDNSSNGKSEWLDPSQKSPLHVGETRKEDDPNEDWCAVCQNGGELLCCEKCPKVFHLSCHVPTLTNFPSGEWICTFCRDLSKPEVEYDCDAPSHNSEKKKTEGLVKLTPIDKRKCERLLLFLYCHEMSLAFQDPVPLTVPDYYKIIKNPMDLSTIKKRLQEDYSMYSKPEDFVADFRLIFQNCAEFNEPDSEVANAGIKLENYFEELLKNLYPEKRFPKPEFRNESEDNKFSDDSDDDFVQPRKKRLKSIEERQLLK

The structures appear in SMILES notation.

Sequence of Tyrosine-protein kinase ABL1 (Homo sapiens) (P00519 whole entry): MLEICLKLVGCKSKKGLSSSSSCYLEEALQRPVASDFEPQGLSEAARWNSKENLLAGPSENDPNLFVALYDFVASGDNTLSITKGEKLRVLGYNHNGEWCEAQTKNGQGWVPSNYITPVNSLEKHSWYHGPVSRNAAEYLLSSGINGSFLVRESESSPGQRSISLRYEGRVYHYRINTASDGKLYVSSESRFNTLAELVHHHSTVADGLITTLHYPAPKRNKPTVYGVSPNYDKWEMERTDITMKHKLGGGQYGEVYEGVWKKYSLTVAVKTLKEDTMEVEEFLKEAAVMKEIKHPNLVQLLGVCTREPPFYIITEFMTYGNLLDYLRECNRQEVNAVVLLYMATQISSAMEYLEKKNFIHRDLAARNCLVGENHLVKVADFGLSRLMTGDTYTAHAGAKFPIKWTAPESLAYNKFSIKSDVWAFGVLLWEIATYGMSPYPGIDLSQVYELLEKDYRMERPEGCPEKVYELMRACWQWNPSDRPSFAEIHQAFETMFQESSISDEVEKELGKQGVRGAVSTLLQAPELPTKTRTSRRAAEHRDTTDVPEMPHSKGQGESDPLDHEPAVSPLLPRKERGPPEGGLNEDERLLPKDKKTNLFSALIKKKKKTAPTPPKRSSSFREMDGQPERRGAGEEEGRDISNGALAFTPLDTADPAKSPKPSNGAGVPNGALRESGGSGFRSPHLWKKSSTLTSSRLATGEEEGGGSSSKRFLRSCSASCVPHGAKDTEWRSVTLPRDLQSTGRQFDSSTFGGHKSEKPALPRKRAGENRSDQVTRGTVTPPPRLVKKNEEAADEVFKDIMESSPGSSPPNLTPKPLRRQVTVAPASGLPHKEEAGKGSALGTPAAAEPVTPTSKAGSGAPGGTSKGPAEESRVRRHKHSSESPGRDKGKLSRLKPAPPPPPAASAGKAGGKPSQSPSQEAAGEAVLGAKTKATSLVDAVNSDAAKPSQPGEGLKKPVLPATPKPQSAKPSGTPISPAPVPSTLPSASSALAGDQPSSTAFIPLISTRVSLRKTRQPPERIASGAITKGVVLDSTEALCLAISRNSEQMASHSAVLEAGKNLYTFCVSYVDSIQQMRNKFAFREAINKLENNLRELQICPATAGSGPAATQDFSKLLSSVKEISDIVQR
Sequence of Casein kinase I isoform delta (Homo sapiens) (P48730 whole entry, looked up, canonical isoform): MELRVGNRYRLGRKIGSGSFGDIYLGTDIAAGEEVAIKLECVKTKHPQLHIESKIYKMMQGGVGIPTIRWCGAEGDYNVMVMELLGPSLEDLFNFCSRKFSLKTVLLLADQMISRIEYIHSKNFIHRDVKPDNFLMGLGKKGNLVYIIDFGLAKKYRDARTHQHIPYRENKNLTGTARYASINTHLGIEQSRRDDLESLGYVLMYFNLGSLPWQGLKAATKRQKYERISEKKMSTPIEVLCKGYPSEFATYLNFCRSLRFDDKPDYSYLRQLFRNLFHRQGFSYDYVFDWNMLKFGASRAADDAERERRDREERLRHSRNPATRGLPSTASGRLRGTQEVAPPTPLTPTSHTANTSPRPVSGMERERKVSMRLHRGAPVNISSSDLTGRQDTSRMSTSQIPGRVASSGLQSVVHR
Sequence of Glycogen synthase kinase-3 beta (Homo sapiens) (P49841 whole entry, looked up): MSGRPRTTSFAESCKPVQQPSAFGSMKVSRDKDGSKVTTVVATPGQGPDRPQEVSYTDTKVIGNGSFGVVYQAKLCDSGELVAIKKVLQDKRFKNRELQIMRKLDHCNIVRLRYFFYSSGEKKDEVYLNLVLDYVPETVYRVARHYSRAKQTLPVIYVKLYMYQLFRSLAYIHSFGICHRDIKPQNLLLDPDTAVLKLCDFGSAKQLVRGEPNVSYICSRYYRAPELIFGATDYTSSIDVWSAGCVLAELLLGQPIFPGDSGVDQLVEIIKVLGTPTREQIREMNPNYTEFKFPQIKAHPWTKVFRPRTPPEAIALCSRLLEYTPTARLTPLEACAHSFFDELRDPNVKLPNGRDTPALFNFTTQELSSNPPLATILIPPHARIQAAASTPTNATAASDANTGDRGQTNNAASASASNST
Sequence of Mitogen-activated protein kinase 1 (Homo sapiens) (P28482 whole entry): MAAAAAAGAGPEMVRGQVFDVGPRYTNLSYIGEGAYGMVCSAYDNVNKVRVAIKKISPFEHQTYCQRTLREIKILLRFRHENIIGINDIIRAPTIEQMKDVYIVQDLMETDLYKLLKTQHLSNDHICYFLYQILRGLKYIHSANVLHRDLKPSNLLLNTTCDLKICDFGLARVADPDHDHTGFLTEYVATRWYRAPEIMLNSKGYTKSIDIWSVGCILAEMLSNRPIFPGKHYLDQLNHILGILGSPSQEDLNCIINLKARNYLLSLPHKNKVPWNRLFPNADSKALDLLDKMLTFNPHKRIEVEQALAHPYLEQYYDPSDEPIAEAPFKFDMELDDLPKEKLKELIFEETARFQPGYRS

The term ΔTm denotes the shift of the melting midpoint relative to a reference. On to `COc1ccc(Cc2nc(O)c3c(C)nc([C@@H](CCCc4ccccc4)[C@@H](C)O)n3n2)cc1OC`, for which the thermal shift (ΔTm) in assay [1] is -0.12 °C; in assay [2], -2.72 °C; in assay [3], 0 °C; in assay [4] it was -0.14 °C; in assay [5], 1.15 °C; in assay [6], 0.16 °C. In addition, the ΔTm was -1.36 °C in assay [7] and -0.56 °C in assay [8].

For `Cc1ccsc1C(=CCCN1CCC[C@@H](C(=O)O)C1)c1sccc1C`, the ΔTm was 0.26 °C in assay [1]; 0.65 °C in assay [2]; 0.86 °C in assay [3]; -0.21 °C in assay [4]; -0.18 °C in assay [5]; 0.16 °C in assay [6]. For the same molecule, the figures for the ΔTm in assay [7] and in assay [8] were -1.21 °C and 0.76 °C, respectively.

Consider `COc1cc(C(=O)N2C[C@H](N)CC[C@@H]2C)cc2nc(-c3cc4cccnc4n3CC3CC3)n(C)c12`, for which the ΔTm in assay [1] is 0.14 °C; in assay [2] it was 0.61 °C; in assay [3], 0.15 °C; in assay [4], -0.38 °C; in assay [5], -1.31 °C; in assay [6] it was -0.7 °C. Moreover, the ΔTm was -1.15 °C in assay [7] and 0.53 °C in assay [8].

Take `N#Cc1c(N)[nH]c2cc(/C=C/c3cccc(F)c3)ccc12`: the ΔTm in assay [1] was 1.1 °C; in assay [2], 3.17 °C; in assay [3] it was 2.67 °C; in assay [4], -0.33 °C; in assay [5] it was -0.5 °C; in assay [6] it was 1.9 °C. The figures for the ΔTm in assay [7] and in assay [8] were 0.33 °C and 1.03 °C, respectively.

In the case of `CNC(=O)Cn1cc(-c2ccc3c(c2)[C@H](F)C[C@]32NC(=O)N(CC(=O)N(Cc3ccc(F)cc3)[C@@H](C)C(F)(F)F)C2=O)cn1`, the ΔTm in assay [1] was 0.95 °C; in assay [2], -4.22 °C; in assay [3], 1.31 °C; in assay [4], 0.73 °C; in assay [5] it was 1.28 °C; in assay [6] it was -6.46 °C. In addition, the shift in melting temperature (ΔTm) in assay [7] is -1.03 °C; in assay [8], -1.4 °C.

With `O=C(NO)c1ccc(CN2CCCc3cc(Cl)ccc32)cc1`, the ΔTm in assay [1] is 0.31 °C; in assay [2], -1.3 °C; in assay [3], -0.96 °C; in assay [4], -0.07 °C; in assay [5], 0.96 °C; in assay [6], -0.12 °C. Also, the ΔTm in assay [7] is -0.45 °C; in assay [8], -1.53 °C.

`COc1cc([C@@H]2Oc3c(O)cc([C@H]4Oc5cc(O)cc(O)c5C(=O)[C@@H]4O)cc3[C@H]2CO)ccc1O`: the thermal shift (ΔTm) was 0.61 °C in assay [1]; -1.83 °C in assay [2]; 0.16 °C in assay [3]; 0.36 °C in assay [4]; 3.53 °C in assay [5]; 0.13 °C in assay [6]. The ΔTm in assay [7] was -1.74 °C; in assay [8], 1.87 °C.

As to `C[C@@H]1CN(c2ncc(Cl)c(Nc3ccc4c(c3)n(CCC(C)(C)O)c(=O)n4C)n2)C[C@H](C)C1(F)F`, the ΔTm in assay [1] is -0.67 °C; in assay [2] it was 0.35 °C; in assay [3], 1.82 °C; in assay [4], -0.69 °C; in assay [5] it was 4.11 °C; in assay [6], -8.12 °C. Moreover, the figures for the ΔTm in assay [7] and in assay [8] were 4 °C and 2.58 °C, respectively.

As for `CC(C)(C)OC(=O)N1CCN(C(=O)n2cc(-c3ccc(OC(F)(F)F)cc3)nn2)C(Cc2ccccc2)C1` (stereo unspecified), the ΔTm in assay [1] is 0.06 °C; in assay [2], -0.12 °C; in assay [3], 0.53 °C; in assay [4] it was -0.73 °C; in assay [5] it was -0.69 °C; in assay [6] it was -0.4 °C. The ΔTm in assay [7] was -1.5 °C; in assay [8] it was -0.53 °C.

In the case of `Cn1c(OC[C@H]2CC[C@H](C(F)(F)F)CC2)nn2c(C3CCOCC3)ncc2c1=O`, the ΔTm is 0.42 °C in assay [1]; -3.44 °C in assay [2]; -0.19 °C in assay [3]; -0.45 °C in assay [4]; 0.18 °C in assay [5]; 0.06 °C in assay [6]. The ΔTm in assay [7] was -2.37 °C; in assay [8], -1.13 °C.

Take `O=S(=O)(CSc1nnc(Br)n1Cc1ccc(Br)c2ccccc12)Nc1cccnc1`: the ΔTm in assay [1] is 0.41 °C; in assay [2] it was -4.11 °C; in assay [3], -0.15 °C; in assay [4] it was -0.32 °C; in assay [5], -0.3 °C; in assay [6], 0.05 °C. Besides, the shift in melting temperature (ΔTm) was -1.41 °C in assay [7] and -0.15 °C in assay [8].

Turning to `C[C@H](NC(=O)c1cn(C2(C#N)CC2)cn1)C(=O)Nc1nc(-c2cccc(-c3ccn(C)n3)c2)cs1`, the ΔTm in assay [1] was 0.58 °C; in assay [2] it was -1.99 °C; in assay [3], 0.19 °C; in assay [4] it was 0.61 °C; in assay [5] it was -0.01 °C; in assay [6], -0.23 °C. The thermal shift (ΔTm) in assay [7] is 1.33 °C; in assay [8], -0.79 °C.

The values are drawn from ChEMBL document CHEMBL5724796, “Tm Shift (DSF) assay results for EUbOPEN Chemogenomics Library” (2024).
